Drawing on PubChem BioAssay AID2685 (National Center for Advancing Translational Sciences (NCATS), 2010), this text covers Potency, cell number change and lipid storage change, negative = inhibition for 89 compounds.

Hit rate of the full screen: of about 320,000 compounds, about 2,100 (0.66%) were called active. Inconclusive results (about 53%) are left out. Calls come from the whole dose curve; as a rule, active = well fitted inhibition curve with a large enough effect in the signal ratio, with a control signal flat (not every such curve was filed as active); inconclusive = small, poorly fitted or top-dose-only effect, or effect the other way, or a change in a side signal; inactive = flat fitted curve, though single readings scatter; the % refers to the signal ratio. Only a selection was taken, and actives are over-represented in it overall.
Potency is the fitted concentration of half-maximal effect.

The assay can be described thus: qHTS Assay for Lipid Storage Modulators in Drosophila S3 Cells.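 For cell number change: cells counted by Cell Tracker Red CMTPX staining in the red channel.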 For lipid storage change, negative = inhibition: % is set by controls: 0 for no effect and ±100 for the full control effect. The note with it: BODIPY lipid droplet fluorescence, 18-24 h, cells fed with added oleic acid; cell number change: measured here: cell count max response; series mostly up to 46.1 µM. The method, boiled down:
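Laser-scanning cytometry quantifies lipid droplet accumulation (500–530 nm total intensity; droplet/cell object ratio) in oleic acid-fed (400 uM added) Drosophila S3 cells treated with a concentration series. 20 uM Triacsin C defined 100% inhibition.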
Turning to `CN(C)c1c2ccccc2nc2c(F)c(F)c(F)c(F)c12`, the Potency entry is “inactive” and the cell number change was -0.117%.
On the same counts, the results for `CN(CC(=O)Nc1ccc(N2CCOCC2)cc1)C(=O)C12CC3CC(CC(C3)C1)C2` are “inactive” and 0.396%.
For `COc1ccc(CNC(=O)CC2(CC(=O)O)CCCCC2)cc1` the same measures were “inactive” and -16.2%.
As for `O=C(c1ccc([N+](=O)[O-])o1)N1CCOCC1`, the Potency result is “inactive” and the cell number change came out at -1.55%.
On the same counts, the results for `O=C(O)c1cccc(Oc2ccccc2[N+](=O)[O-])c1` are “inactive” and -2.25%.
For `Cc1c(C(=O)NCC2CCCO2)oc2ccc(S(=O)(=O)N3CCCC3)cc12` (stereo unspecified), the Potency entry is “inactive” and the cell number change was -3.78%.
Take `COc1ccc(-n2c(-c3cccc(C)c3[N+](=O)[O-])n[nH]c2=S)cc1`: the Potency result is “inactive” and the cell number change is 2.37%.
Consider `CCOC(=O)N1CCN(C(=O)CSc2nc(=O)n3cc(C)ccc3n2)CC1`, for which the Potency result is “inactive”.
On to `CCN(CC)C(=O)c1oc2ccc(S(=O)(=O)N3CC(C)CC(C)C3)cc2c1C` (stereo unspecified), for which the Potency is 0.58 µM (active) and the cell number change worked out at 13.1%.
As to `C=CCNC(=O)/C(C#N)=C\c1cc(Cl)c(OCC)c(OC)c1`, the Potency was 14.6 µM (active) and the cell number change was -28.8%.
On the same counts, the results for `CC(C)Oc1ccc(C(=O)N2CCN(C(=O)c3ccco3)CC2)cc1` are “inactive” and 19.8%.
For `CCn1c(=O)n(CC)c2cc(N3CCCC3)c(NC(=O)c3ccc(C)cc3)cc21` the same measures were “inactive” and -23.8%.
On the same counts, the results for `O=c1ccc(-c2ccc(S(=O)(=O)N3CCN(c4cccc(Cl)c4)CC3)o2)n[nH]1` are “inactive” and 7.08%.
In the case of `COc1ccccc1-c1cc(C(=O)N2CCc3ccccc3C2)c2ccccc2n1`, the Potency entry is “inactive” and the cell number change turned out to be -2.91%.
For `O=C(NCCN1CCOCC1)c1cccn2c(=O)c3c4c(sc3nc12)CCCC4` the same measures were “inactive” and -12.5%.
On the same counts, the results for `CCOc1ccc(OCC)c(NC(=O)CCNS(=O)(=O)c2cc(Br)cnc2N)c1` are 1.3 µM (active) and -2.69%.
For `Cc1cccc(N2C(=O)CC(N(C(=O)c3ccco3)c3cccc(C)c3)C2=O)c1` (stereo unspecified) the same measures were “inactive” and 1.21%.
`COC(=O)c1ccc(NC(=S)N2CCCC2)cc1`: the Potency entry was “inactive” and the cell number change was determined as -8.77%.
For `COCCCNC(=O)CSc1nc2ccccc2c(=O)n1Cc1ccc2c(c1)OCO2` the same measures were “inactive” and -4.93%.
On to `Cc1cc(C)cc(Oc2ccc(C(F)(F)F)cc2C#N)c1`, for which the Potency result is “inactive”.
On to `Cc1cc(C)cc(C(=O)N2CC(C)OC(C)C2)c1` (stereo unspecified), for which the Potency entry is “inactive” and the cell number change was 20.2%.
On the same counts, the results for `CCOc1cccc(OCCCCN2CCCCC2)c1` are “inactive” and -2.06%.
Regarding `CC(C)(C)c1ccc(/C=N/NC(=O)C2CCCC2)cc1`, the Potency result is “inactive” and the cell number change was -15.9%.
For `COc1ccc(NC(=O)CC2C(=O)N(C)C(=S)N2Cc2ccc3c(c2)OCO3)cc1` (stereo unspecified) the same measures were “inactive” and 20%.
For `CCOC(=O)N1CCc2c(sc3nc(SC(C)C)n(N)c(=O)c23)C1` the same measures were “inactive” and -1.6%.
On to `O=C(O)CCC(=O)Nc1ccc(OCC2CCCO2)cc1` (stereo unspecified), for which the Potency entry was “inactive” and the cell number change was 20.5%.
On the same counts, the results for `O=S(=O)(/N=C(/c1ccc(F)cc1)N1CCCCC1)c1ccc(Cl)cc1` are “inactive” and -6.48%.
On to `COC(=O)c1cc(NS(=O)(=O)c2ccc(N3CCCCC3)c([N+](=O)[O-])c2)cc(C(=O)OC)c1`, for which the Potency result is “inactive” and the cell number change is -2.76%.
For `O=C1/C(=C/c2ccccc2)SC(=S)N1CC(=O)N1CCCCC1c1cccnc1` (stereo unspecified) the same measures were “inactive” and 6.85%.
On the same counts, the results for `CCc1ccc(NC(=O)NCC2CCN(Cc3cccc(Cl)c3)CC2)cc1` are “inactive” and -23.4%.
Consider `OCCCNc1cc(-c2ccnc(Nc3cccc(Cl)c3)n2)ccn1`, for which the Potency is 6.51 µM (active) and the cell number change is -20.1%.
In the case of `COc1ccc(C(=O)Oc2cc(/C=N/NS(=O)(=O)c3ccccc3)ccc2OC)cc1`, the Potency entry is “inactive” and the cell number change is -2.45%.
On the same counts, the results for `COc1ccc(-c2csc3ncnc(N4CCN(c5ccc(OC)cc5)CC4)c23)cc1` are “inactive” and 11.5%.
Turning to `Nc1nc(-c2ccccc2)c(-c2ccccc2)n1N`, the Potency result was “inactive”.
`c1cncc(-c2cn(C[C@H]3CC[C@@H]([C@@H]4CC[C@H](Cn5cc(-c6cccnc6)nn5)O4)O3)nn2)c1`: the Potency is 14.6 µM (active) and the cell number change is 9.88%.
Take `O=C(N/N=C/c1ccccn1)c1cc(-c2ccncc2)nc2ccccc12`: the Potency entry was “inactive” and the cell number change is 0.674%.
For `CCOC(=O)C(C)(C)N(Cc1ccccc1C)S(=O)(=O)c1ccc(Cl)c([N+](=O)[O-])c1` the same measures were “inactive” and -1.56%.
For `Cc1ccccc1S(=O)(=O)NCC1CCCO1` (stereo unspecified) the same measures were “inactive” and -3.81%.
As for `COCCNCC1C(Oc2ccc(Cl)cc2)C(=O)N1c1ccccc1C` (stereo unspecified), the Potency entry was “inactive” and the cell number change amounted to 19.6%.
Turning to `COc1cc(C(=O)NCc2nnc(SCC(=O)Nc3cccc(C(F)(F)F)c3)o2)cc(OC)c1OC`, the Potency was 9.2 µM (active) and the cell number change turned out to be -27.5%.
On the same counts, the results for `CN1CCCC(OC(=O)c2cc(Cl)cc(Cl)c2)C1` (stereo unspecified) are “inactive” and -19.2%.
As for `O=C(Nc1ccc(N2CCCC2)c(Cl)c1)c1ccc([N+](=O)[O-])o1`, the Potency entry is “inactive” and the cell number change was 2.06%.
As for `O=C(CS(=O)(=O)c1ccccc1)N1CCCCC1`, the Potency entry is “inactive” and the cell number change was 17.3%.
For `Cc1ccc(S(=O)(=O)N(C)C)cc1NC(=O)COC(=O)c1sc2cc(Cl)ccc2c1Cl` the same measures were 1.46 µM (active) and -27.1%.
In the case of `COc1cccc(CNC(=O)Cn2c(=O)n(CCC(=O)N3CCCCC3)c(=O)c3sccc32)c1`, the Potency is 4.11 µM (active) and the cell number change worked out at -6.85%.
For `COc1cccc(C2/C(=C(/O)c3ccc4c(c3)CC(C)O4)C(=O)C(=O)N2CC2CCCO2)c1` (stereo unspecified) the same measures were “inactive” and 14.4%.
Regarding `CO/N=C/CC(=O)Nc1ccc(F)cc1F`, the Potency entry is “inactive” and the cell number change turned out to be 16.8%.
On the same counts, the results for `CCn1c(SCC(=O)Nc2ccc(C(C)=O)cc2)nnc1C1CC1` are “inactive” and 13.3%.
For `O=C1CC(c2ccccc2)CN1S(=O)(=O)c1ccccc1` (stereo unspecified) the same measures were 20.6 µM (active) and -20.2%.
For `CCOC(=O)CSc1nc(=O)n2ccccc2n1` the same measures were “inactive” and -9.97%.
With `COc1ccc(C(=O)CN2CCN(c3ccc(Cl)cc3)CC2)cc1OC`, the Potency entry is “inactive” and the cell number change is 16.9%.
Turning to `CCOc1ccc(NC(=O)C2CCN(S(=O)(=O)c3ccc4c(c3)NC(=O)C(C)S4)CC2)cc1` (stereo unspecified), the Potency was 1.03 µM (active).
As for `O=C(C1CCN(S(=O)(=O)c2cnc[nH]2)CC1)N1CCN(Cc2ccc3c(c2)OCO3)CC1`, the Potency is 5.8 µM (active) and the cell number change is 1.49%.
For `CCC(=O)Nc1ccccc1C(=O)N1CCCC1` the same measures were “inactive” and 13.5%.
For `CCC(=O)NC(=S)Nc1ccc(NC(=O)c2ccc([N+](=O)[O-])cc2Cl)cc1` the same measures were “inactive” and -6.05%.
In the case of `CC(=O)Nc1ccc(C(=O)NNC(=O)c2ccc(Cl)cc2)cc1`, the Potency result is “inactive”.
On the same count and under the same terms, the result for `Cc1cccc(N(CC(=O)Nc2ccccc2F)S(C)(=O)=O)c1` reads 6.51 µM (active).
On to `CCOC(=O)C1CCN(C(=O)c2ccc(N3CCCC3=O)cc2)CC1`, for which the Potency entry is “inactive” and the cell number change is 2.94%.
For `CC1Oc2ccccc2C=C1/C=N/NC(=O)[C@@H](C)NC(=O)OC(C)(C)C` (stereo partly specified) the same measures were “inactive” and 8.38%.
As to `Clc1ccc(Cn2ncc3c(N4CCCC4)ncnc32)cc1`, the Potency result is “inactive” and the cell number change was found to be -16%.
On to `CS(=O)(=O)c1ccccc1C(=O)N(CCc1ccccc1)Cc1ccccc1`, for which the Potency entry is “inactive” and the cell number change was -4.69%.
As to `CN(C)CCN(Cc1ccccc1)S(=O)(=O)c1ccc(-c2ccc(=O)[nH]n2)s1`, the Potency result was “inactive”.
In the case of `CCCn1c(O)c(N=NC(=O)CNC(=O)c2cccnc2)c2ccccc21`, the Potency result was “inactive” and the cell number change worked out at 6.42%.
For `Cc1c(C(=O)NCc2c(F)cc(F)cc2F)oc2ccc(S(=O)(=O)N3CCOCC3)cc12` the same measures were 2.91 µM (active) and -3.48%.
For the compound `CCC1C(=O)N=C(SCC(=O)Nc2ccc(S(N)(=O)=O)cc2)NC1=O` (stereo unspecified), the Potency is 6.51 µM (active) and the cell number change was -37.4%.
For `COc1ccc(CNS(=O)(=O)c2ccc3c(c2)N(C(C)=O)CC(C)S3)cc1` (stereo unspecified) the same measures were “inactive” and -3.12%.
For the compound `Cc1nc(SCC(=O)NC(=O)NC2CCCCC2)nc(C)c1C`, the Potency result is “inactive” and the cell number change is -13.4%.
For `O=C1C(NS(=O)(=O)c2cccs2)=C(N2CCOCC2)C(=O)c2ccccc21` the same measures were “inactive” and -7.78%.
For `COc1cccc(-c2cc(C(=O)Nc3ccc(OC)c(OC)c3)no2)c1` the same measures were “inactive” and -25.5%.
For `COCCn1c(SCC(=O)NNC(=O)c2ccccc2)nc2ccccc2c1=O` the same measures were “inactive” and 22%.
In the case of `CC(C)C(=O)Nc1cc(=O)[nH]c2ncnn12`, the Potency is 5.8 µM (active) and the cell number change is -10.1%.
Regarding `CCN(CC)S(=O)(=O)c1ccc(N2CCOCC2)c(NC(=O)CN2C(=O)NC(C)(c3ccccc3)C2=O)c1` (stereo unspecified), the Potency entry is “inactive”.
`C/C(=N\NC(=O)CCc1ccc(S(=O)(=O)N2CCOCC2)cc1)c1ccccc1Cl`: the Potency result was “inactive” and the cell number change came to 15.6%.
For `O=C(O)c1ccc(/C=N/Nc2ncc(C(F)(F)F)cc2Cl)cc1` the same measures were “inactive” and 0.452%.
`CC(=O)C1=C(O)C(=O)N(CCc2c[nH]c3ccccc23)C1c1cccc(O)c1` (stereo unspecified): the Potency was 20.6 µM (active) and the cell number change was -19.8%.
In the case of `COc1ccc(C(=O)Nc2ccccc2N2CCN(C(=O)c3ccccc3)CC2)cc1Br`, the Potency is 14.6 µM (active) and the cell number change was -6.04%.
For `COc1ccc(/C=C/c2c([N+](=O)[O-])c(=O)n(C)c(=O)n2C)cc1OC`, the Potency entry was “inactive” and the cell number change was found to be -10.8%.
Consider `COc1ccc(-c2cc(C(=O)Nc3nc4ccccc4s3)c3ccccc3n2)cc1OC`, for which the Potency result was “inactive” and the cell number change was 2.3%.
For `CCN(CC)C1CCN(Cc2cn[nH]c2-c2ccc(OC)c(F)c2)C1` (stereo unspecified), the Potency entry is “inactive” and the cell number change is 7.18%.
With `O=C(CCOc1ccccc1)Nc1ccnn1C1CCN(C(=O)CCC(F)(F)F)CC1`, the Potency result was “inactive”.
For `COc1ccccc1CNC(=O)COC(=O)c1ccc(C)s1`, the Potency is 8.2 µM (active) and the cell number change amounted to 8.78%.
On the same counts, the results for `CCOC(=O)c1ccccc1NC(=O)C1CCCO1` (stereo unspecified) are “inactive” and 2.7%.
On the same counts, the results for `COc1ccccc1NC(=O)C1=C(C)Nc2nc(CCCO)nn2C1c1ccc2c(c1)OCO2` (stereo unspecified) are “inactive” and -2.99%.
With `O=C(CS(=O)(=O)c1ccccc1)N1CCCCCC1`, the Potency was 14.6 µM (active).
As for `O=C1C2C3C=CC(C3)C2C(=O)N1c1cccc2ccccc12` (stereo unspecified), the Potency result is “inactive”.
For `CCCS(=O)(=O)N1CCN(C(=O)c2cccnc2)CC1`, the Potency result was “inactive”.
Take `COc1ccc(C(=O)C[n+]2cccc(C)c2)cc1`: the Potency result was “inactive” and the cell number change was determined as 11.3%.
With `O=C(NCCc1csc(-c2cccnc2)n1)c1ccco1`, the cell number change turned out to be 14.6% and the lipid storage change, negative = inhibition is 1.09% [at 9.22 µM] (inactive).
`O=C1NC(c2ccccc2)=C(c2ccc3ccccc3n2)C(c2ccccc2)N1` (stereo unspecified): the Potency entry was “inactive” and the cell number change turned out to be -0.112%.
